In all, about 360,000 compounds went through this assay and about 1,600 (0.44%) were called active.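 How the source made its calls: active means inhibition above the screen-wide average plus 3 SD (cut at about 13% in these data); inactive means the rest.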 Only a selection was taken, and actives are over-represented in it overall.
What follows are molecules tested against Galanin receptor type 3 (Homo sapiens) (UniProt O60755) (assay: blockers of human galanin receptor 3 – cell-based, fluorescence readout, primary screen (AID 651719;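 further: forskolin and galanin both at EC90 stimulate the cells; cAMP rise reported by CNG channel membrane potential dye signal; 0% = forskolin plus galanin with DMSO and 100% = forskolin alone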)). Details: HEK293 GalR3-CNG cAMP membrane potential fluorescence; at 3 µM; hits give high values; galR3 body fused to GalR1 C-terminus.
Galanin receptor type 3 (Homo sapiens), sequence (O60755 1-299 limits assumed): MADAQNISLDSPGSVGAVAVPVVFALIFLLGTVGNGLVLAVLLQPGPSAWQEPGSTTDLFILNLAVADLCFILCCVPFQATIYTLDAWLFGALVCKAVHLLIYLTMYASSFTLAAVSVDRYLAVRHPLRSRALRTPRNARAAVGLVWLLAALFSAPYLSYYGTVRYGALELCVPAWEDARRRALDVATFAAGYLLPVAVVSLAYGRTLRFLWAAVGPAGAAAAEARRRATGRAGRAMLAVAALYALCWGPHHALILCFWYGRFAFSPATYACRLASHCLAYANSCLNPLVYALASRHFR

Structure (SMILES) | inhibition
COc1ccc(CN2CCCC(C(=O)c3ccc(Cl)cc3)C2)cc1Cn1cncn1 (centres undefined) | -0.72% (inactive)
CCOC(=O)/C=C/c1ccccc1O | -6.85% (inactive)
Cc1c(Cl)cccc1NC(=O)CSc1ccc(-c2cccnc2)nn1 | 14.3% (active)
CN(C)C(=O)N1CCN(C(=O)[C@@H](Cc2ccccc2)NC(=O)[C@H]2O[C@@H](n3ccc(N)nc3=O)[C@H](O)[C@@H]2O)CC1 | -7.47% (inactive)
CCCOc1ccc(Cc2c(Cl)nc(SC)nc2NC)cc1 | 63.8% (active)
O=C(CSc1ccc(-c2cccs2)nn1)Nc1ccccc1F | -4.48% (inactive)
CCOC(=O)C1CSCCS(=O)(=O)N1Cc1ccc(Cl)cc1 (centres undefined) | -4.45% (inactive)
Cc1c(C(=O)NCCCc2ccccc2)cccc1[N+](=O)[O-] | -5.51% (inactive)
O=C(/C=C/c1c(F)cccc1Cl)Nc1nn[nH]n1 | 13.1% (active)
CC(=O)c1ccc(NC(=O)N[C@@H](Cc2ccccc2)C(=O)O)cc1 | -4.01% (inactive)
Nc1ncnc2c1ncn2[C@@H]1O[C@H](C(=O)N[C@@H](CCc2ccccc2)C(=O)N2CCCN(Cc3cccs3)CC2)[C@@H](O)[C@H]1O | -6.23% (inactive)
CC(=O)N1c2ccc(S(=O)(=O)N3CCC(C(=O)N4CCN(c5ccccc5)CC4)CC3)cc2CC1C (centres undefined) | 0.42% (inactive)
COc1cc2c(cc1OC)CN(C(=O)c1ccc(S(=O)(=O)N3CCCCCC3)cc1)CC2 | 1.33% (inactive)
COc1ccc(-c2csc(-c3cccs3)n2)cc1OC | 14.8% (active)
COC(=O)c1cc2c(c3c4cc(F)ccc4n(S(=O)(=O)c4ccccc4)c13)C(=O)N(Cc1ccccc1OC)C2 | -5.48% (inactive)
CN[C@H]1C[C@H]2c3[nH]c4c(-c5ccccc5)cccc4c3CCN2C(=O)[C@H]1[C@H](C)O | -8.33% (inactive)
O=C(NCC(=O)N(c1ccccc1)C(C(=O)NCC1CCCO1)c1ccccc1)c1cccs1 (centres undefined) | 0.38% (inactive)
COc1ccc(NS(=O)(=O)c2ccc(NC(=O)c3ccc(N(C)S(C)(=O)=O)cc3)cc2)cc1 | 82.7% (active)
COc1cc(C(=O)Nn2c(O)c(C3=c4ccccc4=NC3=O)sc2=S)ccc1O | 19.3% (active)
CSc1nc2c(c(=O)[nH]1)C(c1cccc(Cl)c1Cl)CC(=O)N2 (centres undefined) | 12.2% (inactive)
CCNC(=S)Nc1ccc(OC(F)(F)F)cc1 | 13.5% (active)
CCOc1ccc(C(=O)Nc2ccc(CN3CCOCC3)cc2)cc1Cl | -8.84% (inactive)

Structure (SMILES) | inhibition
COC(=O)c1cccc([N+](=O)[O-])c1CS(=O)(=O)c1ccc(C)cc1 | 13.8% (active)
COC(=O)Cc1ccc(OCC(=O)Nc2ccc(OC(F)(F)F)cc2)cc1 | 0.64% (inactive)
CCCC(=O)N1CCC1(C)C(=O)Nc1ccc(-n2cncn2)cc1 (centres undefined) | -6.01% (inactive)
COc1ccc(-c2cc(C(F)(F)F)nc(SCCC(=O)NCc3ccco3)n2)cc1 | -3.08% (inactive)
O=C(NCc1ccccc1)[C@H]1CCCN1C(=O)[C@H]1CCCN1C(=O)c1cc(F)cc(F)c1 | -0.96% (inactive)
CC(C)(C)n1nc(C2CC2)c(Br)c1NC(=O)c1ccccc1F | -6.97% (inactive)
CCN1/C(=C\c2ccc3ccccc3[n+]2CC)Sc2cc(C)ccc21 | 45.8% (active)
CN1C(=O)C(Br)(Br)CC1c1cccnc1 (centres undefined) | -8.3% (inactive)
COc1cc(Nc2nc3ccc(Cl)cc3n3cnnc23)cc(OC)c1OC | -10.3% (inactive)
COC(=O)CNC(=O)c1ccccc1[N+](=O)[O-] | -2.07% (inactive)
COc1ccc(OC)c2c(N)c(C#N)c(C(F)(F)C(F)(F)F)nc12 | 1.89% (inactive)
COc1cccc(OCc2cc(C(=O)N3CCN(C(=O)c4ccco4)CC3)no2)c1 | -10.3% (inactive)
COCCCNC(=O)C[C@H]1C[C@@]2(C(=O)OC)C(=C[C@H](C(C)(C)C)O[C@@H]2C)N(Cc2ccc3c(c2)OCO3)C1=O | -0.33% (inactive)
COc1cc(C(=S)NC2CCCCC2)ccc1O | -5.5% (inactive)
CN1CCCCC(NC(=O)C(C)(C)C)C1=O (centres undefined) | -7.34% (inactive)
Cc1ccc(S(=O)(=O)N2CCN(C(=O)COC(=O)c3c(C)noc3C)CC2)c(C)c1 | -3.17% (inactive)
COc1ccc(NC(=O)c2ccco2)cc1NC(=O)c1ccc(C#N)cc1F | -2.95% (inactive)
Cn1c(N)c(C(=O)COC(=O)c2cnc(Cl)c(Cl)c2)c(=O)n(C)c1=O | 18.3% (active)
COc1cc2c(cc1OC)CN(C(=O)c1cc(S(=O)(=O)N3CCCCC3)ccc1Cl)CC2 | -3.04% (inactive)
C[C@H](O)[C@@H]1CN2CCc3ccc(-c4ccc5c(c4)OCO5)cc3[C@@H]2C[C@@H]1N(C)C(=O)C1CCCCC1 | -7.4% (inactive)
COc1ccc(C2OCC3(CO2)SC(=O)NC3=O)cc1OC (centres undefined) | -2.1% (inactive)
CC(C)OC(=O)CC(=O)CC(O)c1cccc([N+](=O)[O-])c1 (centres undefined) | -6.46% (inactive)

From PubChem BioAssay AID651719 (The Scripps Research Institute Molecular Screening Center, 2012)
